Screening data (PubChem BioAssay)
Shown are actives, neighbours in structure and some others; about 10% of the full set was active somewhere.
PNC assembly inh = perinucleolar compartment assembly inhibition. PC3M PTB-GFP, PNC prevalence imaging, 16 h; active compounds read low. activity change (PNC), negative = inhibition, % at 10 µM. 140,000 tested, 3.1% active;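 active means readout at or below -70, meaning at least 70% loss of cells showing the perinucleolar compartment, a nuclear body marking cancer cells; inconclusive means readout between -30 and a set limit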
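PC3M cells stably expressing PTB-GFP, 750–1000 cells/well, treated 16 h at 37 °C with compound (23 nl of library stock), in duplicate. After paraformaldehyde fixation and Hoechst stain, imaged at 20x; PNC prevalence scored by image analysis.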
HPGD block = HPGD (human) dehydrogenase inhibition; purified HPGD, NADH fluorescence kinetic, PGE2 substrate; P15428; 150,000 tested, 4.3% active; Potency, µM, most hits filed as inhibitors
Target sequence (P15428 whole entry, looked up): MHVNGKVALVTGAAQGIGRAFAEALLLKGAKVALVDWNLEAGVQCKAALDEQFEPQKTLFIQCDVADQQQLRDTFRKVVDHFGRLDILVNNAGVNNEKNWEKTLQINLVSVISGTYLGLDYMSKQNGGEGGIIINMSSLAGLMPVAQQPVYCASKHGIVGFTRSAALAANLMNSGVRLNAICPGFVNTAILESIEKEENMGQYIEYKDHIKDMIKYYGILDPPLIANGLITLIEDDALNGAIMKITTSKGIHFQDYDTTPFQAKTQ
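20 nM HPGD preincubated 15 min at room temperature with compound in 50 mM Tris-HCl pH 8, 0.01% Tween 20. Started with 1 mM NAD+ and 30 uM prostaglandin E2; NADH fluorescence (360/450 nm) read 5 times over 30-s intervals, last minus first.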
Lamin A splicing = changes lamin A minigene splicing in HeLa cells. 200,000 tested, 0.01% active. Potency, µM (doses to about 46.1 µM), actives largely listed as inhibitors. HeLa LMNA splicing GFP/RFP minigene ratio, 48 h; active means well fitted inhibition curve with a large enough effect in the signal ratio, with a control signal flat, not every such curve was filed as active; inconclusive means small, poorly fitted or top-dose-only effect, or effect the other way, or a change in a side signal; the % refers to the signal ratio
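S3 HeLa cells stably expressing lamin A-EGFP splicing minigene plus DsRed2, 600 cells/well, 48 h compound exposure at 37C. Laser-scanning cytometry; analysed as GFP (500-530 nm)/RFP (575-640 nm) total intensity ratio; 0.5% DMSO vehicle.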
12-hLO inh = 12-hLO (ALOX12) enzyme inhibition. P18054. purified 12-hLO, xylenol orange hydroperoxide absorbance. Potency, µM (doses to about 57.1 µM), most hits filed as inhibitors. 150,000 tested, 0.12% active; active means well fitted inhibition curve with a large enough effect; inconclusive means small, poorly fitted or top-dose-only effect; further: nearly all actives have a fitted effect of over 55% in size
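Lipoxygenase turnover measured by absorbance at 573 and 405 nm after Fe-XO development. Human 12hLO 150 nM, arachidonate 40 uM, pH 7.0 Hepes buffer with detergent; 15 min compound preincubation, 30 min reaction.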
ALDH1A1 inh = inhibitors of human aldehyde dehydrogenase 1A1. Purified ALDH1A1, NADH fluorescence, propionaldehyde substrate. 220,000 tested, 7.3% active. Potency, µM (doses to about 75.3 µM), actives largely listed as inhibitors. AID 1030
Numbers stand for hits; 0 = inactive; ? = inconclusive; - = no result shown; [ ] = another dose, or the depositor's remark. Unless noted, the call rests on the fitted dose curve; in most records, active means well fitted inhibition curve with a large enough effect (not every such curve was filed as active); inconclusive means small, poorly fitted or top-dose-only effect, or another doubt; inactive means no such curve, though single readings can be large or run the other way.

SMILES	PNC assembly inh	HPGD block	Lamin A splicing	12-hLO inh	ALDH1A1 inh
CCOC(=O)C1=C(Cc2ccc(F)cc2)C(=O)c2ccccc2C1=O	?	7.9µM	?	?	?
COc1ncc2ncc(=O)n(C)c2n1	-	0	-	0	0
COc1cccc(/C=N/Nc2nc(Nc3ccccc3)nc(-n3nc(C)cc3C)n2)c1O	0	0	?	0	0
Cc1ccc(N=Cc2c(C)[nH]n(-c3nc4ccccc4[nH]3)c2=O)cc1	-81	0	0	0	0
O=C1C(Cl)=C(NCCc2ccccc2)C(=O)N1CCc1ccccc1	0	0	0	0	0
Cc1cccc(OCC(=O)Nc2cc(S(=O)(=O)N3CCCCC3)ccc2N2CCN(C)CC2)c1	-	-	0	-	11µM
Cc1noc(C)c1S(=O)(=O)NCCc1csc2nc(-c3ccc(F)cc3)nn12	-	-	0	-	-
COc1cccc(NC(=S)NCc2cccs2)c1	0	18µM	0	0	0
COc1ccc(N2CCN(S(=O)(=O)CCNC(=O)COc3ccccc3F)CC2)cc1	-	-	0	-	-
CCCCC1(C)NC(=O)N(CC(=O)Nc2ccc(S(=O)(=O)N3CCOCC3)cc2)C1=O (stereo not drawn)	-87	0	0	0	3.2µM
Cc1ccc(C)c(OCCCC(=O)Nc2ccccc2C(N)=O)c1	-	-	-	-	24µM
COCOc1ccc(OC)cc1C(=O)/C=C/c1ccc(OC)c(Br)c1	-	0	-	-	0
Nc1ccc(C(=O)c2ccccc2C(=O)O)cc1Cl	-107	0	0	0	0
COc1ccccc1-c1ccc(=O)n(CC(=O)NC2CCc3ccccc32)n1 (stereo not drawn)	-	-	0	-	0
COc1ccc(/C=C(/C(=O)c2ccc(Cl)cc2Cl)n2cncn2)cc1	0	0	?	0	8.9µM
Cc1ccc(NC(=O)c2cc(N3C(=O)C4CC=CCC4C3=O)ccc2N2CCCCC2)cc1 (stereo not drawn)	0	?	0	0	?
CC1=NN(c2ccccc2)C(=O)/C1=C/c1cccs1	?	31.6µM	0	0	14.1µM
CCOc1ncccc1C(=O)OCC(=O)N1CCc2ccccc21	-	-	0	-	7.9µM
CCCCOc1ccc(C(=O)N/C(=C/C=C/c2ccccc2)C(=O)NCCO)cc1	?	0	0	0	0
CC1=CSC2=NC(=O)/C(=C\c3cccn3-c3ccccc3)C(=N)N12	0	0	0	0	22.4µM
O=C(CCSCCC(=O)NCc1ccco1)NCc1ccco1	0	16µM	0	0	18µM
COc1cccc(CNc2ccccc2O)c1OCc1ccccc1F	-	-	?	-	14µM
Cn1cccc1Cc1nnc(SCC(=O)NCc2ccccc2)n1-c1ccc(F)cc1	0	0	0	0	0
Cc1ccc(-c2nc(C(=O)NCc3ccccc3Cl)c3n2CCCCC3)cc1	-	-	0	-	-
CC(=O)Oc1ccc(N(C(C)=O)S(=O)(=O)c2cccs2)c2ccccc12	-82.1	0	?	0	5.01µM
SMILES	PNC assembly inh	HPGD block	Lamin A splicing	12-hLO inh	ALDH1A1 inh
Cc1[nH]n(-c2ccccc2)c(=O)c1C=NCCc1ccccc1	-	-	0	-	0
CCc1ccc(NC(=O)CSc2ccnc(=O)[nH]2)cc1	-	-	0	-	-
c1ccc(CCNc2ncnc3c2cnn3-c2ccccc2)cc1	0	15.8µM	0	0	?
Cc1ccc(NS(=O)(=O)c2cc(NC(=O)c3ccc4c(c3)NC(=O)CS4)ccc2C)c(C)c1	-	-	?	-	14µM
O=C(C1=C[C@@H]2[C@H]3C(=O)N(c4ccc(Cl)cc4)C(=O)[C@H]3[C@@H](C(=O)c3ccc(Cl)cc3)N2C=C1)c1ccccc1	0	31.6µM	0	0	14.1µM
COc1ccccc1/C=C/C=C1\Oc2c(ccc(O)c2CN2CCN(CCO)CC2)C1=O	0	16µM	?	0	?
O=C(NCC1CCCO1)C(c1cccs1)N(Cc1cccs1)C(=O)Cn1nnc(-c2cccs2)n1 (stereo not drawn)	0	0	0	0	8.9µM
CCOc1ccc(NC(=O)C2CCC(CNc3c(N4CCOCC4)c(=O)c3=O)CC2)cc1 (stereo not drawn)	0	0	0	0	0
COc1ccc(S(=O)(=O)NCCc2sc(-c3ccccc3)nc2C)cc1OC	-	-	0	-	-
Oc1ccc(O)c(Cc2nc3ccccc3s2)c1	-	-	?	-	20µM
Cc1ccc(-c2ccc(/C=C/C(=O)c3ccccc3)o2)cc1	?	14µM	?	0	3.2µM
COc1ccccc1N1CCN(C(=O)CSc2nc3ccccc3o2)CC1	-82	0	0	0	8.9µM
O=C(CNS(=O)(=O)c1c(Cl)cccc1Cl)OCC(=O)N1CCN(c2ccccc2)CC1	0	0	0	0	0
CC(=O)c1ccc(NC(=O)COCc2cc(-c3ccco3)on2)cc1	-	-	0	-	-
Cc1ccccc1OCCCC(=O)NCc1ccco1	0	25.1µM	0	0	0
CC1=C(c2ccc(C)c(C)c2)S(=O)(=O)N=C1N1CCC(C(=O)N2CCCCC2)CC1	-	-	0	-	-
Nc1cc(=O)[nH]c(SCc2csc(-c3ccccc3)n2)n1	0	0	?	0	0
COc1cc([N+](=O)[O-])ccc1-c1ccc(C(=O)Nc2ccc(NC(C)=O)cc2)o1	0	28µM	0	0	0.89µM
COc1ccc(/C=N/NC(=S)NC2CCS(=O)(=O)C2)cc1OC (stereo not drawn)	-100.0	?	0	0	0
CC(=O)NCCc1ccc(S(=O)(=O)Nc2cccnc2)cc1	-82	0	0	0	0
CCOc1ccc(Nc2oc(-c3ccc(COc4ccc(OC)cc4)o3)nc2C#N)cc1	-	-	0	-	-
COc1ccc(-c2cc(=O)c3c(OC)c(OC)c(OC)c(OC)c3o2)cc1	-	0	0	0	1.4µM
CCc1cccc2c(C(=O)COC(=O)c3nn(C)c(=O)c4ccccc34)c[nH]c12	-109	?	0	0	?
CCC(CC)C(=O)Nc1cccc(C(=O)NCCc2ccccc2)c1	-	-	?	-	0
CCOc1cc(C(=O)NCCc2csc3nc(-c4ccccc4F)nn23)cc(OCC)c1OCC	-	-	0	-	-
COc1ccc(CCNC(=O)/C=C\c2ccccc2)cc1OC	0	0	0	0	0
COc1cc(CNc2ccc(N3CCCC3)cc2)ccc1OCc1ccccc1F	0	0	0	0	0
Nc1sc2c(c1C(=O)c1ccccc1)CCCC2	0	?	?	0	14µM
